Compound activity deposited in PubChem BioAssay by National Center for Advancing Translational Sciences (NCATS).
In the library only some 2.6% were active in any assay of this set; here they are far more common.
PTAP-TSG101 blk – qHTS Validation Assay for Inhibitors of HIV-1 Budding by Blocking the Interaction of PTAP/TSG101: Sytravon Library Screen. Fluorescence polarization, FITC-PTAP peptide/Tsg101, 20 min. AID 1347069, 2019. 44,000 tested, under 10 active. Tumor susceptibility gene 101 protein (Homo sapiens), Q99816. Potency, µM (titrated, usually from 115 µM), most hits filed as inhibitors
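Compounds pinned into 10 uM Tsg101 binding domain, then 50 nM FITC-PTAP peptide added in pH 7.5 HEPES buffer; FP read after 20 min, room temperature. Total S+P intensity flags fluorescent compounds; active cut-off <25 µM, efficacy <60%.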
GALC G270D act – A Novel Cell-Based Assay to Identify Small Molecules for B -Galactocerebrosidase; P54803; 145M-Twi-hGALC-G270D cells, HMU-beta-Gal fluorescence, 48 h; Potency, µM (top dose mostly 57.5 µM), actives largely listed as activators; 45,000 tested, 0.1% active; note: nearly all actives have a fitted effect of over 65% in size
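qHTS, 1536-well; 145M-Twi-hGALC-G270D cells (WT line also made) in DMEM/F12 + 10% FBS; compound incubation on live cells; HMU-β-gal 0.1 mM final, pH 5.2, NaTC; carbonate stop; fluorescence increase = enhanced residual activity.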
B2AR arrestin ag – qHTS assay of beta-arrestin-biased ligands of beta2-adrenergic receptor: NCGC Sytravon Library Screen. 44,000 tested, under 10 active. Potency, µM (highest dose often 46.1 µM), usual class: activators. HTLA Tango cells, beta-arrestin recruitment, luciferase luminescence, 18 h. Beta-2 adrenergic receptor (Homo sapiens), P07550
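Ligand-induced beta-arrestin recruitment to recombinant beta2-AR is measured via a tTA-driven luciferase reporter in Tango cells after 18 hr compound exposure at 37 degrees C. Concentrations span up to 46 microM.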
GPR32 ag – qHTS for Agonists of Human Resolvin D1 Receptor DRV1 | CHO-K1 GPR32 beta-arrestin PathHunter luminescence, 90 min; zero percent set by DMSO-only wells | activation, % at 76.9 µM | 48,000 tested, 2.5% active | AID 1346428, 2018;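 active = activation of at least 60% and not above a set upper limit, about 1 call in 100 departs from these limits; inconclusive = activation of 40% to 60%, or above that upper limit; inactive = activation under 40%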
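Step 1: seed CHO-K1 GPR32 beta-arrestin cells, 2,500/well, overnight at 37 °C. Step 2: add compounds, 90 min at 37 °C. Step 3: detection reagent, 1 h ambient, then luminescence.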
GALK inh – qHTS Assay for Inhibitors of Human Galactokinase (GALK): NCGC Sytravon Library Screen | P51570 | recombinant GALK, Kinase-Glo ATP luminescence, 1 h | Potency, µM (top dose mostly 57.5 µM), actives largely listed as inhibitors | 44,000 tested, under 10 active | AID 1347072, 2019
Target sequence (P51570 whole entry, looked up): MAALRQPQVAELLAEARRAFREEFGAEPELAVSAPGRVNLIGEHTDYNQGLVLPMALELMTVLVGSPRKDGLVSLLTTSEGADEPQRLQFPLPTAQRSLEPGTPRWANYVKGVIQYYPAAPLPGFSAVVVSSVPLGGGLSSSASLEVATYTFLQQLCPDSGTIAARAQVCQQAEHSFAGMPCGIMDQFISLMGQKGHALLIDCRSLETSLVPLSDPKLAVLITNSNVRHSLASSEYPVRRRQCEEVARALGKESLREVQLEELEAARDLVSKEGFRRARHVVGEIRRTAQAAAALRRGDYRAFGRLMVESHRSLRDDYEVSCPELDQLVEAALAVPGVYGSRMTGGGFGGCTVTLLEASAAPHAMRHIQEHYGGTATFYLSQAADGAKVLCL
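Luminescent ATP-depletion readout (Kinase-Glo Plus) after 1 h room-temperature incubation of human GALK (5 nM) with galactose 100 µM and ATP 35 µM, pH 8.0 HEPES/Mg2+ buffer; compounds tested in qHTS format.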
Hits are given with their value; . = inactive; ? = inconclusive; / = no result shown. Unless noted, calls come from the whole dose curve; as a rule, active = well fitted curve in the direction sought with a large enough effect; inconclusive = small, poorly fitted or top-dose-only effect, or another doubt; inactive = no such curve, though single readings can be large; an effect the other way counts as inactive or inconclusive.

SMILES	PTAP-TSG101 blk	GALC G270D act	B2AR arrestin ag	GPR32 ag	GALK inh
CCSc1nn(CC(=O)Nc2cccc(CC)c2)c(N)c1S(=O)(=O)c1ccccc1	.	.	.	94	.
COc1ccccc1NC(=O)c1cc(S(=O)(=O)N2CCN(c3ccccc3Cl)CC2)ccc1F	.	.	.	.	.
CCOc1ccccc1NC(=O)CSc1nc2ccccc2nc1Cc1ccc(C)cc1	.	.	.	70.5	?
CC(NC(=O)c1cc2sccc2n1Cc1ccc(F)cc1)c1ccccc1 (stereo unspecified)	.	.	.	99.8	.
CCOc1cccc(-c2nc3ccccc3c(=O)o2)c1	.	.	.	80	.
O=C1CC2(CCCC2)CC(=O)N1	/	.	/	65.4	/
CC(C)C(=O)Nc1cccc(C2CN3CCSC3=N2)c1 (stereo unspecified)	/	.	/	.	/
CO/N=C(\C(=O)N[C@@H]1C(=O)N2C(C(=O)O)=C(CSc3nc(=O)c(O)nn3C)CS[C@H]12)c1csc(N)n1	/	.	/	.	/
C[C@]12CCC(=O)C=C1[C@@H]1C[C@@H]1[C@H]1[C@@H]3[C@@H]4C[C@@H]4[C@@]4(CCC(=O)O4)[C@@]3(C)CC[C@@H]12	/	.	/	.	/
N.N.N.N.N.N.N.N.N.N.N.N.N.N.O.O.[Ru+4].[Ru+5].[Ru+5]	/	/	/	.	/
Cc1[nH]c2ccccc2c1C1(O)C(=O)N(Cc2ccc(Cl)cc2)c2ccccc21 (stereo unspecified)	.	.	.	.	.
Cc1cc(C)c2c(=O)cc(CSc3n[nH]c(C)n3)[nH]c2c1	.	.	.	.	.
O=C(CC(c1cccs1)N1Cc2ccccc2C1=O)Nc1ccccc1 (stereo unspecified)	.	.	.	.	.
C=CCc1cccc2cc(-c3nc4ccc(C(=O)O)cc4[nH]3)c(=O)oc12	.	.	.	.	.
Cc1ccc(C)c(CN2C(=O)C(O)(c3c[nH]c4ccccc34)c3ccccc32)c1 (stereo unspecified)	.	.	.	84.3	.
O=C1N(Cc2ccccc2Cl)c2ccccc2C1(O)c1c[nH]c2ccccc12 (stereo unspecified)	.	.	.	84.1	.
Cc1cccc(NS(=O)(=O)c2ccc3[nH]c(=O)[nH]c3c2)c1C	.	.	.	.	.
CO[C@@]1(NC(=O)C(C(=O)O)c2ccc(O)cc2)C(=O)N2C(C(=O)O)=C(CSc3nnnn3C)CO[C@@H]21 (stereo partly specified)	/	.	/	63.0	/
O=C(O)[C@H](O)[C@@H](O)[C@H](O[C@@H]1O[C@H](CO)[C@H](O)[C@H](O)[C@H]1O)[C@H](O)CO	/	.	/	.	/
Cc1ccc(Cl)cc1NC(=O)c1ccc2snnc2c1	.	.	.	85.3	.
Cc1ccc(-c2c(C)n3c4c(=O)n(C)c(=O)n(C)c4nc3n2CCO)cc1	.	.	.	?	.
CC(C)C(=O)Nc1cccc(C(F)(F)F)c1	/	.	/	60.7	/
CC[n+]1c(/C=C/C=C2/N(C)c3ccccc3C2(C)C)sc2ccccc21	/	/	/	.	/
O=C(CCCCn1c(=O)[nH]c2ccsc2c1=O)N1CCN(c2cccc(C(F)(F)F)c2)CC1	.	.	.	74	.
CCC(C(=O)O)c1ccc(N2Cc3ccccc3C2=O)cc1 (stereo unspecified)	/	.	/	.	/
SMILES	PTAP-TSG101 blk	GALC G270D act	B2AR arrestin ag	GPR32 ag	GALK inh
COC(=O)c1ccc(CNC(=O)c2nc(Cn3nc(C)c(Br)c3C)no2)cc1	.	.	.	.	.
Cc1cccc(-n2ncc3c(Nc4ccc(Oc5ccc(Cl)cc5)cc4)ncnc32)c1	.	.	.	.	.
CN(CCCN1c2ccccc2CCc2ccccc21)CC(=O)c1ccc(Cl)cc1	/	.	/	109	/
O=C(COc1ccc(Cl)cc1)Nc1ccc2nc(SCC(=O)N3CCCC3)sc2c1	.	.	.	.	.
COc1ccc(CCNc2oc(COc3cccc(C)c3)nc2C#N)cc1OC	.	.	.	111.4	.
COc1cccc(NC(=O)CSc2nnc(COc3ccc(Cl)cc3)o2)c1	.	/	.	.	.
CCCSS/C(CCO)=C(\C)N(C=O)Cc1cnc(C)nc1N	/	.	/	.	/
CCc1ccccc1NC(=O)CSc1nnc(COc2ccccc2Cl)o1	.	.	.	69	.
Cc1ccc(Cl)cc1-n1ncc2c(NCCCc3ccccc3)ncnc21	.	.	.	78	.
CC(C)C1C(=O)Nc2ccc(S(=O)(=O)NCCc3ccc(Cl)cc3)cc21 (stereo unspecified)	.	.	.	87.3	.
O=C(Cn1c(=O)oc2cc(S(=O)(=O)NCc3ccccc3)ccc21)Nc1cccc(F)c1	.	.	.	67	.
O=C(CCn1c(=O)c2cccn2c2cccnc21)N1CCN(c2ccccc2F)CC1	.	.	.	.	?
CCCCCCC[N+](CC)(CC)CCCCc1ccc(Cl)cc1	/	.	/	86.6	/
Cc1ccc(N(C)S(=O)(=O)c2ccc3[nH]c4c(c3c2)CCCC4)cc1	.	.	.	109.3	.
COc1cccc(/C=C/c2nc(C#N)c(N(C)Cc3ccccc3)o2)c1	.	25µM	.	.	.
O=C1CC(c2ccc(Cl)cc2)c2cc3c(cc2N1)OCCO3 (stereo unspecified)	.	.	.	80	.
COc1ccc(-c2cc(C(F)(F)F)nc(SCCC(=O)Nc3ccc(O)cc3)n2)cc1	.	.	.	86	.
C=CC(=O)c1ccc(CCCCCC)cc1	/	/	/	.	/
Cn1nnnc1SCCNCc1cc(Br)ccc1OCc1ccccc1Cl	.	.	.	75	.
Cc1cc(C)cc(C(=O)Nc2ccc(-c3cn4cccnc4n3)cc2)c1	.	.	.	103	.
COc1ccc(NC(=O)CCSc2nc(-c3ccc(OC)cc3)cc(C(F)(F)F)n2)cc1	.	.	.	.	.
CN(C)CCCN1c2ccccc2CCc2ccc(Cl)cc21	/	.	/	.	/
O=C(NC1CC1)c1ccc(Cn2c(SCc3ccc(F)cc3)nc3cccnc32)cc1	.	.	.	63	.
Cc1nc2n(c(=O)c1CCN1CCC(c3noc4cc(F)ccc34)CC1)CCC[C@H]2O	/	.	/	.	/
CCCCC(=O)Nc1cccc(-c2nc3ccccc3s2)c1	.	.	.	92	.
O=C(CC(c1cccs1)N1Cc2ccccc2C1=O)Nc1cccc(F)c1 (stereo unspecified)	.	.	.	61	.
CC(=O)c1ccc(N2C(=O)N(Cc3cccc(C(F)(F)F)c3)c3ccccc3S2(=O)=O)cc1	.	.	.	.	.
COc1cc(C(=O)OCc2cc(=O)n3ccsc3n2)cc(OC)c1OC	.	.	.	.	.
Cc1ccc(NC(=O)CCSc2nc(-c3ccco3)cc(C(F)(F)F)n2)cc1F	.	.	.	.	.
